Assay results from PubChem BioAssay (NCATS).
Inconclusive results are not listed. Calls of active or inactive are those of the source. Calls come from the whole dose curve; as a rule, active = well fitted cell-killing curve with a large enough effect; inconclusive = small, poorly fitted or top-dose-only effect, or effect the other way; inactive = no such curve, though single readings can be large or run the other way.

Assays:
[1] = Quantitative High-Throughput drug screen in 47 multiple myeloma cell lines against the NCATS MIPE library collection: FR4_PLB cell viability assay (AID 1918924; note: nearly all actives have a fitted effect of over 35% in size); details: FR4_PLB myeloma cells viability, CellTiter-Glo ATP, 48 h; series mostly up to 45.8 µM
Method in brief: (§1)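 Steps: seed 500 cells per well; pin-transfer MIPE 4.0 library; incubate 48 h at 37C, 5% CO2, humidified; add CellTiter-Glo, 5 min room temperature; read luminescence.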

[2] = Quantitative High-Throughput drug screen in 47 multiple myeloma cell lines against the NCATS MIPE library collection: Delta47_JCRB cell viability assay (AID 1918925; note: nearly all actives have a fitted effect of over 45% in size); details: Delta47 myeloma viability, CellTiter-Glo ATP, 48 h; series mostly up to 45.8 µM
Method in brief: (§2)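 Approved and investigational drugs from MIPE 4.0 were added by pin tool to 500 cells per well. After 48 hours at 37C, ATP-based CellTiter-Glo luminescence indicated remaining viability.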

[3] = Quantitative High-Throughput drug screen in 47 multiple myeloma cell lines against the NCATS MIPE library collection: EJM_DSMZ cell viability assay (AID 1918926; note: nearly all actives have a fitted effect of over 30% in size); details: EJM myeloma cell viability, CellTiter-Glo ATP, 48 h; series mostly up to 45.8 µM
Method in brief: as §2

[4] = Quantitative High-Throughput drug screen in 47 multiple myeloma cell lines against the NCATS MIPE library collection: AMO1_DSMZ cell viability assay (AID 1918927; note: nearly all actives have a fitted effect of over 30% in size); details: AMO1 myeloma cells viability, CellTiter-Glo ATP luminescence, 48 h; series mostly up to 45.8 µM
Method in brief: as §2

[5] = Quantitative High-Throughput drug screen in 47 multiple myeloma cell lines against the NCATS MIPE library collection: ARP1_JJKsccF8 cell viability assay (AID 1918928; note: nearly all actives have a fitted effect of over 40% in size); details: ARP1 myeloma cells viability, CellTiter-Glo ATP, 48 h; series mostly up to 45.8 µM
Method in brief: (§3)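 Viability screen: myeloma cells (500/well) incubated 48 h at 37 °C, humidified 5% CO2, with pinned library compounds; CellTiter-Glo added, luminescence read; DMSO wells set 100%, medium-only wells 0%.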

[6] = Quantitative High-Throughput drug screen in 47 multiple myeloma cell lines against the NCATS MIPE library collection: ARD_JJKsccE7 cell viability assay (AID 1918929); details: ARD myeloma cell line viability, CellTiter-Glo, 48 h; series mostly up to 45.8 µM
Method in brief: as §2

[7] = Quantitative High-Throughput drug screen in 47 multiple myeloma cell lines against the NCATS MIPE library collection: Karpas620_DSMZ cell viability assay (AID 1918959); details: Karpas620 myeloma viability, CellTiter-Glo ATP luminescence, 48 h; series mostly up to 45.8 µM; note: nearly all actives have a fitted effect of over 30% in size
Method in brief: as §1

[8] = Quantitative High-Throughput drug screen in 47 multiple myeloma cell lines against the NCATS MIPE library collection: KMM1_JCRB cell viability assay (AID 1918960); details: KMM1 myeloma viability, CellTiter-Glo ATP luminescence, 48 h; series mostly up to 45.8 µM; note: nearly all actives have a fitted effect of over 30% in size
Method in brief: as §3

[9] = Quantitative High-Throughput drug screen in 47 multiple myeloma cell lines against the NCATS MIPE library collection: Karpas417_ECACC cell viability assay (AID 1918961); details: Karpas417 myeloma viability, CellTiter-Glo ATP luminescence, 48 h; viability (% of DMSO): at 45.8 µM (top of the series)
Method in brief: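 CellTiter-Glo luminescence (ATP) after 48 h compound exposure, 37C/5% CO2; 500 cells/well; MIPE 4.0 approved/investigational drugs pinned in; DMSO = 100%, media only = 0% viability.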
Potency is the fitted concentration of half-maximal effect.

Row | SMILES | Potency [1] | Potency [2] | Potency [3] | Potency [4] | Potency [5] | Potency [6] | Potency [7] | Potency [8] | Potency [9]
1 | COc1cc2ncnc(Nc3ccc(F)c(Cl)c3)c2cc1NC(=O)C=CCN1CCCCC1 | 26400 nM (active) | 5260 nM (active) | 20900 nM (active) | 2960 nM (active) | 23500 nM (active) | 9350 nM (active) | 2960 nM (active) | 8330 nM (active) | 
2 | O=C(NC1CCNCC1)c1[nH]ncc1NC(=O)c1c(Cl)cccc1Cl | 83.3 nM (active) | 372 nM (active) | 105 nM (active) | 1180 nM (active) | 372 nM (active) |  | 935 nM (active) | 590 nM (active) | 187 nM (active)
3 | c1cc(-c2cnn3cc(-c4ccc(OCCN5CCCCC5)cc4)cnc23)ccn1 | 11800 nM (active) | 2090 nM (active) | 16600 nM (active) |  | 16600 nM (active) | inactive | inactive | inactive | 
4 | COCCOc1ccc2c(c1)ncn2-c1ccc2cccc(N3CCC(N)CC3)c2n1 | 10500 nM (active) | 4180 nM (active) | 5900 nM (active) | 2090 nM (active) | 418 nM (active) | 2960 nM (active) | 10500 nM (active) |  | 590 nM (active)
5 | CC(C)[C@H](C(=O)Nc1ccc(C(=O)NO)cc1)c1ccccc1 | 372 nM (active) | 372 nM (active) | 1870 nM (active) | 469 nM (active) | 132 nM (active) | 418 nM (active) | 1050 nM (active) | 662 nM (active) | 469 nM (active)
6 | COc1ccc(C=Cc2cc(OC)c(OC)c(OC)c2)cc1O | inactive | inactive | inactive | inactive | inactive | inactive |  | inactive | 
7 | Cn1cncc1[C@@](N)(c1ccc(Cl)cc1)c1ccc2c(c1)c(-c1cccc(Cl)c1)cc(=O)n2C | 20900 nM (active) | 6620 nM (active) | 14800 nM (active) | 7430 nM (active) | 469 nM (active) |  | 5900 nM (active) |  | 
8 | CCC1=C[C@@H]2CN(C1)Cc1c([nH]c3ccccc13)[C@@](C(=O)OC)(c1cc3c(cc1OC)N(C)[C@@H]1[C@@](O)(C(=O)OC)[C@H](OC(C)=O)[C@]4(CC)C=CCN5CC[C@]31[C@@H]54)C2 | 4.7 nM (active) | 23.5 nM (active) | 1050 nM (active) | 52.6 nM (active) | 5.3 nM (active) | 7.4 nM (active) |  |  | 
9 | O=C(CCCCCCNC(=O)c1cnc(N(c2ccccc2)c2ccccc2)nc1)NO | 2960 nM (active) | 3320 nM (active) | 13200 nM (active) | 4690 nM (active) | 2960 nM (active) |  | 5900 nM (active) |  | 590 nM (active)
10 | COC(=O)[C@]12CCC(C)(C)C[C@@H]1[C@@H]1C(=O)C=C3[C@@]4(C)C=C(C#N)C(=O)C(C)(C)[C@@H]4CC[C@@]3(C)[C@]1(C)CC2 | 372 nM (active) | 235 nM (active) | 418 nM (active) | 469 nM (active) | 469 nM (active) | 662 nM (active) | 526 nM (active) | 662 nM (active) | 526 nM (active)
11 | C[C@@H](Oc1cc(-n2cnc3ccc(CN4CCN(C)CC4)cc32)sc1C(N)=O)c1ccccc1C(F)(F)F | 33.2 nM (active) | 41.8 nM (active) | 23500 nM (active) | 74.3 nM (active) | 105 nM (active) |  |  | 33.2 nM (active) | 
12 | Cc1cccc(C=NNc2cc(N3CCOCC3)nc(OCCc3ccccn3)n2)c1 | 4690 nM (active) | 1320 nM (active) |  |  |  |  |  |  | 
13 | CCCCc1nc2cc(C=CC(=O)NO)ccc2n1CCN(CC)CC | 83.3 nM (active) | 469 nM (active) | 1320 nM (active) |  | 148 nM (active) |  |  |  | 
14 | C[C@@]12O[C@@H](C[C@]1(O)CO)n1c3ccccc3c3c4c(c5c6ccccc6n2c5c31)CNC4=O | 6620 nM (active) | 418 nM (active) | 2960 nM (active) |  | 662 nM (active) |  |  | 526 nM (active) | 
15 | CC1(C)OC2=C(C(=O)c3ccccc3C2=O)[C@H](NCc2ccccc2)[C@H]1O | 2640 nM (active) | 2090 nM (active) | 2350 nM (active) | 662 nM (active) | 5260 nM (active) | 4180 nM (active) |  | 2350 nM (active) | 1870 nM (active)
16 | C1=CCOCc2cc(ccc2OCCN2CCCC2)Nc2nccc(n2)-c2cccc(c2)OCC1 | 3320 nM (active) | 2350 nM (active) | 2640 nM (active) | 3320 nM (active) | 1660 nM (active) |  | 2090 nM (active) | 1870 nM (active) | 1660 nM (active)
17 | O=C(NCCS(=O)(=O)c1ccc(C(F)(F)F)cn1)c1ccc(Cl)cc1 | inactive | inactive | inactive | inactive | inactive | inactive | inactive | inactive | 23.5 nM (active)
18 | Nc1ccc(C(=O)c2cc3c(ccc4ccccc43)[nH]2)cc1 | 1180 nM (active) | 1870 nM (active) | 4180 nM (active) |  | 2960 nM (active) |  |  |  | 
